# Among all 280,000 compounds or so, about 100 (0.036%) were called active. Not shown: some 11% with an inconclusive outcome. Calls follow the shape of the dose curve; as a rule, active = well fitted inhibition curve with a large enough effect in the signal ratio, with a control signal flat (not every such curve was filed as active); inconclusive = small, poorly fitted or top-dose-only effect, or effect the other way, or a change in a side signal; inactive = no such curve, though single readings can be large or run the other way; the % refers to the signal ratio. Shown is part of a subset that was picked to be rich in actives.
# Target: Muscleblind-like protein 1 (Homo sapiens) (UniProt Q9NR56)
# Sequence (Q9NR56 whole entry, looked up): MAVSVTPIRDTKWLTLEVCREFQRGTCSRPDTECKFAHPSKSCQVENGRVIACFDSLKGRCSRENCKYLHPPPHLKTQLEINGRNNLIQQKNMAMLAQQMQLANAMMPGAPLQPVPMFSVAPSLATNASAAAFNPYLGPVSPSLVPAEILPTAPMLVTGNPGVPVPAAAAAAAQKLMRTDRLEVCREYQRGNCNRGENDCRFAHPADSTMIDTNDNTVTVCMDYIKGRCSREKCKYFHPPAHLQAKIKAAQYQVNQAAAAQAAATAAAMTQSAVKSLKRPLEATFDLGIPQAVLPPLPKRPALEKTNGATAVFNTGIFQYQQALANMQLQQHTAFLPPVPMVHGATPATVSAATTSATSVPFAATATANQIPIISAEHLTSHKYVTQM
# Test: qHTS Assay for Inhibitors of MBNL1-poly(CUG) RNA binding
# Settings: TR-FRET MBNL1-His/biotin-(CUG)12 binding, 665/545 ratio; series mostly up to 57.5 µM
# Text: NIH Chemical Genomics Center [NCGC] NIH Molecular Libraries Probe Production Centers Network [MLPCN] MLPCN Grant: R03 MH087421-01 Assay Submitter (PI): Charles Thornton NCGC Assay Overview: Expanded CTG repeats in the 3' untranslated region of the DM protein kinase (DMPK) gene causes type I myotonic dystrophy (DM1). DM1 is a multi-systemic disease with a prevalence of 1/7000. Clinical features include myotonia, progressive muscle weakness and wasting, cardiac arrhythmia, insulin resistance, hypersomnolence, cataracts, and other symptoms. The pathogenic effect of expanded CTG repeats stems from deleterious effects of the mutant transcript. CUGexp mRNA accumulates in nuclear foci and sequesters proteins of the muscleblind family, of which MBNL1 is the most common family member in skeletal muscles. The binding interaction between MBNL1 and CUGexp tracts leads to deregulation of alternative splicing and is therefore a key molecular step in the pathogenesis of DM1. To target this binding interaction, we optimized a protein-RNA binding assay in 1536-well format for identification of small molecule inhibitors of biotinylated (CUG)12 and his-tagged MBNL1 binding. Protein-RNA complex of MBNL1-His and Biotin-(CUG)12 captures the detection reagents terbium-labeled anti-His antibody and streptavidin conjugated XL665. This brings the terbium label within close proximity to XL665 to allow time-resolved fluorescence resonance energy transfer (TR-FRET). Inhibitors of MBNL1-(CUG)12 binding will disrupt TR-FRET.
# NCGC Assay Protocol Summary: This is a TR-FRET binding assay with MBNL1-His and Biotin-(CUG)12 RNA. The assay uses a ratiometric measurement. In the presence of MBNL1-(CUG)12 complex, the excitation energy is transferred to the XL665 acceptor label, causing emission at 665nm, while the 545nm donor signal […]. Data were normalized to the controls for basal activity (buffer only) and 100% activity (with MBNL1-(CUG)12). […] The final titration was 92 nM to 58 uM. (3) Add 1 ul of terbium labeled anti-His antibody (0.055 ng/ul final concentration) (4) Add 1 ul of streptavidin-XL665 (5 nM final concentration) (5) Incubate 60 min at room temperature (6) Detect the assay plate in a EnVision plate reader (PerkinElmer) with Ex=340 nm, Em1=665 nm and Em2=545 nm. Keywords: mytonic dystrophy type I, DM1, muscleblind like 1, MBNL1, CUG expansion, protein-RNA binding inhibitor, high throughput screening, MLSMR, MLSCN, NIH Roadmap, qHTS and NCGC
# % is scaled to controls: 0 for no effect and ±100 for the full control effect.
row,SMILES,"activity change, negative = inhibition"
1,O=C(c1ccco1)N1CCN(Cc2cccc(C(F)(F)F)c2)CC1,inactive
2,COc1ccccc1NC(=O)C1CCN(C(=O)c2ccc(C(C)(C)C)cc2)CC1,inactive
3,C=CCSc1nc2c(c(=O)[nH]c(=O)n2C)n1Cc1ccccc1,inactive
4,Cc1c(C(=O)NCC(c2ccco2)N2CCCC2)oc2ccc(Cl)cc12 (stereo unspecified),inactive
5,COc1ccc(CNS(=O)(=O)c2ccc(NC(=O)N3CCCCC3)cc2)cc1,inactive
6,COc1ccc(C)cc1Nc1n[n+](-c2ccccc2)c(-c2cccc(Cl)c2Cl)s1,inactive
7,CC(C)c1ccc(NC(=O)C2CCCN(S(=O)(=O)c3cccnc3)C2)cc1 (stereo unspecified),inactive
8,Cc1ccccc1N1CCN(S(=O)(=O)c2ccc3ccccc3c2)CC1,inactive
9,CCCCc1nc2cc(C(=O)N3CCCCC3CCO)ccc2o1 (stereo unspecified),inactive
10,CCn1c(=S)sc2c(=O)n(CC(=O)Nc3cccc(Br)c3)c(C)nc21,inactive
11,Cc1cc(=O)oc2c3c(cc(OCC(=O)NCc4ccccn4)c12)OC(C)(C)CC3,inactive
12,CCc1ccc(OCC(=O)NCC(c2ccc(Cl)cc2)N2CCCCC2)cc1 (stereo unspecified),inactive
13,COc1ccc(OC)c(CCNC(=O)c2nn(C)c3c2CS(=O)(=O)c2ccccc2-3)c1,inactive
14,CCOC(=O)C1(CCOc2ccccc2)CCN(Cc2cc(OC)cc(OC)c2)CC1,inactive
15,O=C(Nc1ccc(F)cc1)c1ccc(S(=O)(=O)NCc2cccnc2)cc1,inactive
16,Cc1ccc(-c2csc(NC3OC(=O)c4ccccc43)n2)cc1 (stereo unspecified),inactive
17,COc1cc(C(=O)NCc2cc3cc(Cl)ccc3n2C)cc(OC)c1OC,inactive
18,O=C1CCN(Cc2ccccc2)CCN1[C@H](CSc1ccccc1)c1ccccc1,inactive
19,O=C(O)c1ccc2c(=O)n3c(nc2c1)/C(=C/c1ccc(OC(F)F)cc1OC(F)F)CC3,inactive
20,O=C(c1ccccc1)N1CCC(CC2CC(c3ccc(Cl)cc3)=NO2)(C(=O)NCC2CCCCC2)CC1 (stereo unspecified),inactive
21,CSc1ccccc1OCc1cc(C(=O)N(C)CCc2c(C)n[nH]c2C)no1,inactive

row,SMILES,"activity change, negative = inhibition"
1,CCOc1ccc(N(CC(=O)NCCc2ccc(F)cc2)S(=O)(=O)c2ccccc2)cc1,inactive
2,CC(C)CN(Cc1c(O)ccc2c(=O)c(-c3ccccc3)coc12)CC(C)C,inactive
3,COc1cccc(OCC(O)CNC(=O)c2oc3c(C)c(C)ccc3c2C)c1 (stereo unspecified),inactive
4,Cc1[nH]c(C)c(S(=O)(=O)N2CCN(c3cccc(C(F)(F)F)c3)CC2)c1C(=O)N1CCCC1,inactive
5,COc1ccccc1CCNS(=O)(=O)c1cn(C)nc1C,inactive
6,Cc1ccc2nc(SCC(=O)NC3CCCC3)[nH]c2c1,inactive
7,O=C1OC2(CCCCC2)CC2=C1C1O[C@](c3ccsc3)(Cc3ccccc31)O2,-2.14% [at 11.5 µM] (inactive)
8,C=CCc1cccc(/C=N/NC(=O)COc2ccc(-n3cnnn3)cc2)c1O,inactive
9,CS(=O)(=O)N(CC(=O)N1CCOCC1)c1cccc(Cl)c1Cl,inactive
10,COc1cccc(CNS(=O)(=O)c2ccc3c(c2)CC(C)N3C(C)=O)c1 (stereo unspecified),inactive
11,CNC(=O)c1sc(Nc2ccc(OCc3ccccc3)cc2)nc1C,inactive
12,Cc1cc2c(c(=O)n1Cc1ccccc1)C1O[C@](CCCCN3C(=O)c4ccccc4C3=O)(Cc3ccccc31)O2,41.3% [at 11.5 µM] (inactive)
13,COc1cccc(CNC(=O)Cn2c(=O)oc3cc(S(=O)(=O)N4CCCCC4)ccc32)c1,inactive
14,Cc1cccc(C(=O)N2CCCC(Nc3ccc(C(C)C)cc3)C2)n1 (stereo unspecified),inactive
15,COc1cc(C(=O)NCC2(c3ccccc3)CCCC2)ccc1OC(C)C,inactive
16,CCOc1c(OC)cccc1C(=O)NCC1(c2ccccc2)CCCC1,inactive
17,Cc1ccc(C)c(NC(=O)c2cc(-c3cc(C)cc(C)c3O)n[nH]2)c1,inactive
18,COc1ccc(NC(=O)c2sc3nc(C)nc(N4CCN(c5ccccn5)CC4)c3c2C)c(OC)c1,inactive
19,COc1ccc(-c2cc(C(=O)N3CCN(Cc4ccc5c(c4)OCO5)CC3)on2)cc1OC,inactive
20,Cc1ccc(-c2ccc(=O)n(Cc3ccc(F)cc3Cl)n2)cc1,inactive
21,CC1CCCN(CCCNC(=O)CN2C(=O)COc3ccc(S(=O)(=O)N4CCOCC4)cc32)C1 (stereo unspecified),inactive

row,SMILES,"activity change, negative = inhibition"
1,CCn1cc(CN2CCN(CC(C)(C)C)C(CCO)C2)c2ccccc21 (stereo unspecified),inactive
2,O=C(NCc1ccccc1)c1onc(CSc2nc3ccccc3[nH]2)c1C(=O)NCc1ccccc1,inactive
3,CCCC[C@]12Cc3cc(OC)c(OC)cc3C(O1)C1=C(CC3(CCCCC3)OC1=O)O2,-1.93% [at 11.5 µM] (inactive)
4,CC(C)c1ccc(N(C(=O)c2ccco2)C(C(=O)NC2CCCC2)c2cccnc2)cc1 (stereo unspecified),inactive
5,CC(C)(C)c1ccc(C(=O)N2CCN(CCNC(=O)C(=O)Nc3ccc(F)cc3)CC2)cc1,inactive
6,Cc1ccc(S(=O)(=O)N2CCN=C2SCc2c(F)cccc2Cl)cc1,inactive
7,CCCCC(C(=O)NC(C)(C)C)N(Cc1ccccc1)C(=O)c1snc(C(N)=O)c1N (stereo unspecified),inactive
8,Cc1ccc(OCC(=O)NC(C)c2ccccc2)cc1C (stereo unspecified),inactive
9,CCOc1ccc(NC(=O)C2CCN(C(=O)N3CCOc4ccccc43)CC2)cc1,inactive
10,O=C(Nc1ccc(S(=O)(=O)N2CCCCCC2)cc1)c1c(F)cccc1F,inactive
11,COc1ccc2[nH]c(=O)c(CN(Cc3cccnc3)S(=O)(=O)c3ccccc3F)cc2c1,inactive
12,CS(=O)(=O)Nc1cccc(C2=NN(C(=O)c3cccc(F)c3)C(c3cccs3)C2)c1 (stereo unspecified),inactive
13,CCOC(=O)N1CCC(N2Cc3cccc(C(=O)Nc4c(C)cccc4CC)c3C2=O)CC1,inactive
14,Cc1ccc(Cn2c(=N)c(S(=O)(=O)c3ccc(C)cc3)cc3c(=O)n4ccccc4nc32)cc1,inactive
15,CN(C)C(=O)CCC(=O)N1CCCCC1C(=O)Nc1ccc(Oc2ccccc2F)cc1 (stereo unspecified),inactive
16,N#Cc1ccccc1S(=O)(=O)N1CCN(C(=O)c2cc(-c3ccccc3)nn2-c2ccccc2)CC1,inactive
17,COc1ccc(Oc2cn[nH]c2-c2ccc(OC)cc2O)cc1,inactive
18,COc1ccc(NC(=O)c2cccc3c2C(=O)N(CC2CCCO2)C3)cc1OC (stereo unspecified),inactive
19,Cc1ccc(CS(=O)Cc2ccc(C(=O)N3CCOCC3)o2)cc1 (stereo unspecified),inactive
